17 molecules from PubChem BioAssay (Tox21) can be followed below.

Assay [1] is described as follows: qHTS assay to identify small molecule agonists of the vitamin D receptor (VDR) signaling pathway - cell viability counter screen (AID 743224; active = well fitted curve in the direction sought with a large enough effect in the repeat runs; an effect the other way counts as inactive or inconclusive; note: nearly all actives have a fitted effect of over 50% in size; note: potency is the fitted concentration of half-maximal effect). The method in brief:
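Counter screen for cytotoxicity: VDR-bla cells at 2,000 cells/well, 16 h compound exposure, then CellTiter-Glo luminescence after the beta-lactamase measurement.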
In general terms: In qHTS, concentration-response curves come from the screen itself.

Assay [2] can be described thus: qHTS assay to identify small molecule antagonists of the vitamin D receptor (VDR) signaling pathway - cell viability counter screen (AID 743225; active = well fitted curve in the direction sought with a large enough effect in the repeat runs; an effect the other way counts as inactive or inconclusive; note: nearly all actives have a fitted effect of over 50% in size; note: potency is the fitted concentration of half-maximal effect). The method, boiled down:
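VDR-bla HEK 293T cells, 4 h pre-incubation at 37C, then compound plus 1-alpha,25-dihydroxyvitamin D3 (3 nM final) for 16 h. After the beta-lactamase FRET read, CellTiter-Glo was added to the same wells; luminescence after 30 min at room temperature.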

Assay [3] can be described thus: qHTS assay to identify small molecule agonists of the NFkB signaling pathway - cell viability counter screen (AID 1159515). Note: nearly all actives have a fitted effect of over 55% in size. Note: potency is the fitted concentration of half-maximal effect. The method in brief:
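Counter screen run alongside the NFkB-bla agonist assay: ME-180 reporter cells exposed to compounds for 5 hr, then lysed with CellTiter-Glo in the same wells. Luminescence, read after 30 min, reflects viable cells.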

A short description of assay [4]: qHTS assay to identify small molecule agonists of the endoplasmic reticulum stress response signaling pathway (AID 1159516; active = well fitted activation curve with a large enough effect in the signal ratio in the repeat runs, not every such curve was filed as active; the % refers to the signal ratio). The method, boiled down:
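For this screen, HeLa cells stably carrying beta-lactamase under the ER stress response element received test compounds, positive controls or DMSO for 5 hr at 37 C; B/G FRET substrate was then added and dual-wavelength emission recorded.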

The nature of assay [5]: qHTS assay to identify small molecule agonists of the endoplasmic reticulum stress response signaling pathway - cell viability counter screen (AID 1159517). Note: nearly all actives have a fitted effect of over 50% in size. Note: potency is the fitted concentration of half-maximal effect. The method, boiled down: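 ESRE-bla HeLa cells (1,500/well) were plated overnight at 37 C and exposed to compounds for 5 hr. After the 2 hr beta-lactamase substrate read, CellTiter-Glo went into the same wells, and luminescence was read after 30 min at room temperature.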

Assay [6] can be described thus: qHTS assay to identify small molecule antagonists of the retinoid-related orphan receptor gamma (ROR-gamma) signaling pathway - cell viability counter screen (AID 1159520; active = well fitted curve in the direction sought with a large enough effect in the repeat runs; an effect the other way counts as inactive or inconclusive; note: nearly all actives have a fitted effect of over 50% in size; note: potency is the fitted concentration of half-maximal effect). The method in brief: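 Cytotoxicity was read from cellular ATP (CellTiter-Glo luminescence) after 16 hr at 37 C with 1 uM doxycycline induction. The inducer was added 2 hr after compound transfer to Tet-on ROR gamma CHO cells.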

Assay [7] concerns the target Nuclear receptor ROR-gamma (Homo sapiens) (UniProt P51449). Briefly: qHTS assay to identify small molecule antagonists of the retinoid-related orphan receptor gamma (ROR-gamma) signaling pathway (AID 1159521; active = well fitted curve in the direction sought with a large enough effect in the repeat runs; an effect the other way counts as inactive or inconclusive; note: nearly all actives have a fitted effect of over 50% in size; note: potency is the fitted concentration of half-maximal effect). The method in brief: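 Tet-on RORγ CHO cells carrying a ROR response element–luciferase reporter were pretreated with compounds for 2 h, then induced with 1 uM (final) doxycycline hyclate for 16 h at 37 C. Antagonism was read as decreased ONE-Glo luminescence.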

Assay [8] in a line: qHTS assay to identify small molecule agonists of the AP-1 signaling pathway (AID 1159526).
Assay [9] in a line: qHTS assay to identify small molecule agonists of the AP-1 signaling pathway - cell viability counter screen (AID 1159525). Note: nearly all actives have a fitted effect of over 55% in size. Note: potency is the fitted concentration of half-maximal effect. The method, boiled down: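 Intracellular ATP by Cell Titer Glo luminescence (30 min, RT) in the same ME-180 AP-1-bla wells after the 5 h compound exposure at 37 °C. Normalised to tetra n-octyl ammonium bromide and DMSO controls.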
Assay [10] addresses Retinoic acid receptor RXR-alpha (Homo sapiens) (UniProt P19793). Briefly: qHTS assay to identify small molecule agonists of the RXR signaling pathway (AID 1159527). Note: nearly all actives have a fitted effect of over 35% in size. The method in brief: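 GeneBLAzer RXR-alpha-UAS-bla HEK 293T cells in medium with 2% charcoal-stripped FBS, pre-incubated 5 hr at 37 C, then exposed to compounds 16 hr. Beta-lactamase reporter read by FRET substrate, 2 hr room temperature, 460/530 nm emission.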

“And” between values parts separate entries of the source, which are not always exact repeats. Equal values may be shown once. Inconclusive results are not listed. More than one record can exist for a structure, and the calls need not agree. The source made the active and inactive calls. Unless noted, calls come from the whole dose curve.

Sequence of Retinoic acid receptor RXR-alpha (Homo sapiens) (P19793 whole entry, looked up): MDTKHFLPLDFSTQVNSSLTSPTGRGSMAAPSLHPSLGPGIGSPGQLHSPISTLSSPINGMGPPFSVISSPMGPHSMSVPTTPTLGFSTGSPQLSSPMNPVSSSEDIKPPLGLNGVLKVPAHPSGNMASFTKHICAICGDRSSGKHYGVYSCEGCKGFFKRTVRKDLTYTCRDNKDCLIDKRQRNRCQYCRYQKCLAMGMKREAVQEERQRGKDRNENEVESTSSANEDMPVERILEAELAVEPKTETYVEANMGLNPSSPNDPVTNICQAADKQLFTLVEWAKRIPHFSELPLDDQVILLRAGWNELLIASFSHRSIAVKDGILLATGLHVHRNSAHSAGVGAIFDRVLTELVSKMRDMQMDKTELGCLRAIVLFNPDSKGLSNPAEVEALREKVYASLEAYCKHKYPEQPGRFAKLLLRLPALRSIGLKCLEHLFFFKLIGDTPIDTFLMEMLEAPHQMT

For the molecule `C[C@]12CCC(=O)C=C1CC[C@@H]1[C@@H]2CC[C@@]2(C)[C@H]1CC[C@]2(C)O`, the Potency result in assay [1], in assay [2], in assay [3], in [4], in assay [5] and in assay [6] was “inactive” each time. Moreover, the Potency in assay [7] is 15.5 µM (active) and 26.6 µM (active). The molecule was classed as inactive in [8].

Take `CCOP(=S)(OCC)OP(=S)(OCC)OCC`: the Potency result in assay [1], in [2], in [3], in assay [4], in assay [5] and in assay [6] was “inactive” in each case. The Potency result in assay [7] is “inactive”. Also, in assay [8], the call was inactive.

Consider `Cl`, for which the Potency result in assay [1], in [2], in assay [3], in [4], in [5] and in [6] was “inactive” in each case. Also, the Potency result in assay [9] and in assay [10] was “inactive” each time. The molecule was classed as inactive in assay [8].

Turning to `CC(C)=CC1C(C(=O)OCN2C(=O)C3=C(CCCC3)C2=O)C1(C)C` (stereo not given), the Potency result in [1], in assay [2], in [3], in [4], in assay [5] and in assay [6] was “inactive” each time.

As to `[Cl-].[Cl-].[Cl-].[Fe+3]`, the Potency entry in assay [1], in assay [2], in assay [3], in [4], in assay [5] and in [6] was “inactive” throughout. Also, the Potency entry in [10] is “inactive”. Moreover, in [8], the outcome was inactive.

On to `CC(C)(c1ccccc1)c1ccc(O)cc1`, for which the Potency result in assay [1] and in assay [4] was “inactive” throughout. Besides, the Potency in [3] is 43.3 µM (active) and 54.9 µM (active); in [7], 60.6 µM (active).

On to `CCCCC(C#N)(Cn1cncn1)c1ccc(Cl)cc1` (stereo not given), for which the Potency result in assay [1], in assay [2], in [3], in [4], in assay [5] and in [6] was “inactive” each time. For the same molecule, the result in assay [8] was inactive.

`CC(C)Nc1ccc(Nc2ccccc2)cc1`: the Potency was 43.5 µM (active) and 43.6 µM (active) in assay [1]; 43.6 µM (active) in assay [2]; 38.4 µM (active) and 54.5 µM (active) in assay [7]; 43.5 µM (active) and 54.9 µM (active) in [9]. The Potency result in assay [3], in assay [4] and in assay [5] was “inactive” throughout.

With `CC(C)(c1ccc(OCC2CO2)cc1)c1ccc(OCC2CO2)cc1` (stereo not given), the Potency entry in assay [1], in assay [2], in assay [3], in assay [4], in assay [5] and in assay [6] was “inactive” in each case. Moreover, in assay [7], the Potency entry was “inactive”. In addition, the molecule was called inactive in assay [8].

On to `NN=C(N)N`, for which the Potency result in assay [1], in [2], in [3], in assay [4], in assay [5] and in [6] was “inactive” in each case. Further, the Potency entry in assay [9] and in assay [10] was “inactive” throughout. In addition, in assay [8], the molecule was called inactive.

Regarding `ClCC(Cl)CCl`, the Potency result in [1], in assay [2], in assay [3], in assay [4], in assay [5] and in assay [6] was “inactive” each time. Besides, the Potency result in assay [7] and in assay [10] was “inactive” each time. Also, the molecule was called inactive in assay [8].

In the case of `N#Cc1c(Cl)c(Cl)c(Cl)c(C#N)c1Cl`, the Potency was 1.91 µM (active) and 1.95 µM (active) in [1]; 6.79 µM (active) and 8.71 µM (active) in [2]; 5.39 µM (active) and 5.49 µM (active) in assay [5]; 1.51 µM (active) and 864 nM (active) in assay [6]; 1.9 µM (active) and 1.22 µM (active) in assay [7]; 7.76 µM (active) in assay [9]. Moreover, the Potency result in assay [3] is “inactive”.

Turning to `Cc1cccc(N=Nc2ccc(N(C)C)cc2)c1`, the Potency result in assay [1], in [2], in assay [3], in assay [5], in assay [6] and in assay [7] was “inactive” each time. Moreover, the Potency result in [10] was “inactive”. The call in assay [8] was inactive.

Turning to `O=[N+]([O-])c1ccc(Cl)c([N+](=O)[O-])c1`, the Potency in assay [1] was 14 µM (active) and 17.4 µM (active); in [2] it was 19.8 µM (active) and 19.5 µM (active); in assay [3], 49.7 µM (active) and 54.9 µM (active); in assay [5] it was 22.2 µM (active) and 49 µM (active); in assay [6] it was 49.3 µM (active) and 21.7 µM (active); in assay [7], 6.21 µM (active) and 6.86 µM (active). The Potency in assay [9] was 35.2 µM (active) and 34.7 µM (active).

Regarding `CCN(CC)C(=O)C(C)Oc1cccc2ccccc12` (stereo not given), the Potency entry in [1], in assay [2], in assay [3], in assay [4], in [5] and in assay [6] was “inactive” throughout. The Potency entry in [7] is “inactive”. The call in assay [8] was inactive.

In the case of `CCOP(=O)(O)OCC` (tested in a mixture with another compound), the Potency result is “inactive and 17.2 µM (active)” in assay [1]; “inactive and 54.5 µM (active)” in assay [3]; “inactive and 24.3 µM (active)” in [5]; “inactive and 54 µM (active)” in assay [6]; “inactive and 48.6 µM (active)” in assay [9]. Also, the Potency entry in assay [4] and in [10] was “inactive” throughout. In addition, the molecule was classed as inactive in [8].

On to `CCC(=O)Nc1ccc(Cl)c(Cl)c1`, for which the Potency result in assay [1], in assay [2], in [3], in [4], in assay [5] and in [6] was “inactive” each time. Besides, the Potency result in assay [9] and in [10] was “inactive” throughout. Further, in assay [8], the call was inactive.
